# Screening data as filed in PubChem.
# T cruzi growth-1: inhibitors of T. cruzi proliferation; 5.9% of 77,000 active; T. cruzi beta-gal in NIH3T3, GalScreen luminescence, 90 h; inhibition, % at 8.34 µM;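 active means mean inhibition above about 93%, with at least 55% of replicates each passing it, limit read from the data, passing the limit was not always enough; inconclusive means only one of those two conditions holds; inactive means neither condition holds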
# C diff growth: C. difficile growth inhibition | Clostridium difficile clinical isolate growth, OD600, 24 h; hits give low values | growth activity, negative = inhibition, % at 16 µg/mL (by protocol) | 0.25% of 86,000 active | AID 1259249;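 active means mean growth activity at or below -80% and every replicate also at or below -80%; inconclusive means mean at or below -80% but some replicate above -80%; inactive means mean growth activity above -80%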;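 further: 0% = DMSO wells and -100% = levofloxacin 16 µg/mL wells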
# Pf Dd2 growth: P. falciparum Dd2 growth inhibition. activity change, % at 10 µM. SYBR Green, 72 h; hits give low values. 2.3% of 94,000 active; in the data active means activity change below about -80%; inconclusive means no clear call, values can overlap the other calls
# T cruzi growth-2: Trypanosoma cruzi proliferation inhibition. AID 651739. 72% of 5,600 active. inhibition, % at 8.35 µM. T. cruzi beta-gal in NIH3T3, GalScreen luminescence, 90 h. shares compounds with T cruzi growth-1;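 active means mean replicate inhibition above about 95% and at least 55% of replicates individually reaching it, limit read from the data; inconclusive means only one of the two criteria is met; inactive means neither criterion is met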
# T cruzi growth-3: Trypanosoma cruzi proliferation inhibition; T. cruzi beta-gal in NIH3T3, GalScreen luminescence, 90 h; 21% of 5,600 active; inhibition, % at 2.09 µM; shares compounds with T cruzi growth-1;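 active means mean inhibition above about 95%, with at least 55% of replicates also reaching it, limit read from the data; inconclusive means meets just one of the two conditions; inactive means meets neither condition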;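 further: plate controls were neutral control median for no effect and positive control median for full effect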
# NIH3T3 tox: cytotoxicity in mouse NIH/3T3 fibroblasts | 14% of 5,600 active | NIH/3T3 viability, CellTiter-Glo ATP luminescence, 90 h | cytotoxicity (signal decrease), % at 8.35 µM | shares compounds with T cruzi growth-1;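 active means mean signal decrease across replicates above about 35% based on untreated-well scatter, with enough replicates individually passing, limit read from the data; inconclusive means no rule stated though some were filed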;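 further: 0% = median of neutral control wells and 100% = median of positive control wells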
# 3T3 cytotox 2: cytotoxicity in mouse NIH/3T3 fibroblasts; inhibition, % at 24.9 µM; 56% of 5,600 active; NIH/3T3 viability, CellTiter-Glo ATP luminescence, 90 h; shares compounds with T cruzi growth-1;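 active means mean loss of cell viability signal at or above a set limit, and enough replicates individually reaching it; inconclusive means meets only the mean limit or only the replicate share; inactive means meets neither condition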;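 further: 0% = median of neutral control wells and 100% = median of positive control wells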
# * marks the source's active call; other numbers are inactive results; ? = inconclusive; / = no result given. A selection: hits, their analogues and other compounds. The true share with any hit is near 6.8%.
SMILES,T cruzi growth-1,C diff growth,Pf Dd2 growth,T cruzi growth-2,T cruzi growth-3,NIH3T3 tox,3T3 cytotox 2
CC(=O)N[C@@H]1CC[C@H](CCNC(=O)C2CCCCC2)O[C@H]1CO,/,-5.0,0.3,/,/,/,/
C[C@@H]1CN([C@H](C)CO)S(=O)(=O)c2ccc(C#CC3CCCC3)cc2O[C@H]1CN(C)C(=O)Cc1ccccc1,113.2*,-10.8,?,106.1*,67.7,3.5,105.4*
OC[C@H]1[C@H](c2ccc(C#CC3(O)CCCC3)cc2)[C@H]2CN(Cc3cccnc3)CCCCN21,85.2,-5.3,-4.3,/,/,/,/
C[C@@H]1CN([C@@H](C)CO)C(=O)c2cc(C#CC3(O)CCCC3)cnc2O[C@H]1CN(C)Cc1ccccc1,19.5,-1.2,-20.7,/,/,/,/
C[C@H]1CN([C@@H](C)CO)C(=O)c2cc(NC(=O)Nc3ccccc3)ccc2O[C@H]1CN(C)Cc1ccc(-c2ccccc2)cc1,76.9,2.2,11.0,/,/,/,/
C[C@@H]1CN([C@@H](C)CO)S(=O)(=O)c2ccc(-c3ccc(F)cc3)cc2O[C@@H]1CN(C)C(=O)Nc1ccc(F)cc1,123.1*,/,-23.8,110.5*,63.2,23.7,61.8*
C[C@@H]1CCCCO[C@@H](CN(C)Cc2ccccc2)[C@@H](C)CN([C@H](C)CO)C(=O)c2cc(NC(=O)Nc3ccc4c(c3)OCO4)ccc2O1,43.4,2.4,36.5,/,/,/,/
C[C@@H]1CN([C@@H](C)CO)C(=O)c2cc(NS(=O)(=O)c3ccc(Cl)cc3)ccc2O[C@@H](C)CCCCO[C@@H]1CN(C)Cc1ccc2c(c1)OCO2,86.0,/,-65.5,/,/,/,/
CCC(=O)N1CC[C@@H]2[C@H]1c1cc(-c3cccc(OC)c3)ccc1N(C)[C@@H]2CO,105.4*,-8.1,2.3,104.5*,108.5*,27.3,15.4
COC(=O)C(CC#Cc1ccc2c(c1)[C@]1(C(=O)N2)[C@H](c2ccc(OCCO)cc2)N2[C@H](c3ccccc3)[C@H](c3ccccc3)OC(=O)[C@H]2[C@@H]1C(=O)Nc1nc2ccccc2s1)C(=O)OC,/,-4.1,/,/,/,/,/
OC[C@H]1[C@H](c2ccc(C#CC3(O)CCCC3)cc2)[C@@H]2CN(Cc3cccnc3)CCCCN12,108.0*,-1.1,8.1,98.2*,75.5,-0.2,-17.6
O=C(Nc1ccccc1F)N1CCCCN2[C@@H](CO)[C@H](c3ccc(C#Cc4cccnc4)cc3)[C@@H]2C1,122.3*,-4.7,-77.2,106.2*,38.7,24.3,38.4*
Cc1ccc(S(=O)(=O)Nc2ccc3c(c2)C(=O)N([C@@H](C)CO)C[C@@H](C)[C@@H](CN(C)Cc2ccc4c(c2)OCO4)OCCCC[C@@H](C)O3)cc1,45.1,-4.4,-66.8,/,/,/,/
COc1ccc(NC(=O)Nc2ccc3c(c2)C(=O)N([C@@H](C)CO)C[C@@H](C)[C@@H](CN(C)Cc2ccc4c(c2)OCO4)OCCCC[C@H](C)O3)cc1,78.6,6.7,-69.7,/,/,/,/
Cc1noc(C)c1NC(=O)N(C)C[C@@H]1Oc2ccc(NC(=O)Cn3cnnn3)cc2CC(=O)N([C@H](C)CO)C[C@@H]1C,-25.0,-3.4,9.9,/,/,/,/
COc1ccc(S(=O)(=O)N2CCCCN3[C@@H](CO)[C@H](c4ccc(-c5cccnc5)cc4)[C@@H]3C2)cc1,79.3,-11.8,-22.6,/,/,/,/
C[C@@H]1CN([C@@H](C)CO)C(=O)c2cc(NS(=O)(=O)c3ccccc3)ccc2O[C@@H]1CN(C)Cc1ccc(C(F)(F)F)cc1,72.9,3.2,18.6,/,/,/,/
CCCNC(=O)Nc1ccc2c(c1)C(=O)N(C)C[C@H](OC)[C@H](C)CN(CCC)[C@@H](C)CO2,22.2,2.1,21.6,/,/,/,/
C[C@@H]1CN([C@@H](C)CO)S(=O)(=O)c2ccc(C#CC3CCCC3)cc2O[C@@H]1CN(C)S(C)(=O)=O,?,/,12.7,83.7,47.1,9.7,66.9*
COc1ccc(CN(C)C[C@@H]2OCCCC[C@@H](C)Oc3ccc(NC(=O)c4ccccc4)cc3C(=O)N([C@H](C)CO)C[C@H]2C)cc1,106.8*,-3.6,-55.6,91.2,80.2,3.9,80.5*
COc1cccc(C(=O)Nc2ccc3c(c2)C(=O)N(C)C[C@H](OC)[C@@H](C)CN(CCc2ccccc2)[C@@H](C)CO3)c1,91.3,/,-74.0,/,/,/,/
O=C(C[C@@H]1CC[C@H]2[C@@H](COC[C@H](O)CN2C(=O)Nc2ccc(F)cc2)O1)NCCCN1CCOCC1,-92.1,4.7,4.9,/,/,/,/
Cc1ccc(S(=O)(=O)N(C)C[C@H]2OCCCC[C@H](C)Oc3ccc(NC(=O)Cc4ccccc4)cc3C(=O)N([C@H](C)CO)C[C@@H]2C)cc1,42.9,/,-76.1,/,/,/,/
O=C(c1ccc(F)cc1)N1CCCCN2[C@H](C1)[C@H](c1ccc(C#CC3(O)CCCC3)cc1)[C@@H]2CO,43.8,-0.7,20.4,/,/,/,/
Cc1ccc(S(=O)(=O)Nc2ccc3c(c2)C(=O)N([C@@H](C)CO)C[C@H](C)[C@@H](CN(C)Cc2ccc4c(c2)OCO4)OCCCC[C@@H](C)O3)cc1,97.7*,-71.3,-80.8*,102.4*,54.6,24.9,105.2*
SMILES,T cruzi growth-1,C diff growth,Pf Dd2 growth,T cruzi growth-2,T cruzi growth-3,NIH3T3 tox,3T3 cytotox 2
CO[C@H](CN(C)C(=O)Nc1ccc(F)cc1)[C@H](C)CN(Cc1ccccc1Cl)[C@H](C)CO,-33.8,/,-22.8,/,/,/,/
Cc1ccccc1-c1cnc2c(c1)C(=O)N([C@H](C)CO)C[C@@H](C)[C@@H](CN(C)Cc1cncnc1)O2,/,-2.2,2.9,/,/,/,/
C[C@H](CO)N1C[C@H](C)[C@H](CN(C)S(=O)(=O)c2ccccc2)OCCCC[C@H](C)Oc2ccc(NC(=O)Nc3ccc(C(F)(F)F)cc3)cc2C1=O,104.1*,5.7,-56.6,105.2*,109.0*,1.5,22.6
COCC(=O)N1CCCCN2[C@H](CO)[C@@H](c3ccc(-c4ccc(F)cc4)cc3)[C@H]2C1,68.3,-2.0,43.8,/,/,/,/
C[C@H]1CN([C@@H](C)CO)C(=O)c2cc(NS(=O)(=O)c3ccc(F)cc3)ccc2O[C@@H]1CN(C)Cc1ccc(Cl)c(Cl)c1,?,44.6,-7.0,101.5*,73.3,24.6,98.2*
CC(=O)N1[C@@H]2c3ccc(C4=CCCC4)c(=O)n3C[C@H]1[C@H](CO)[C@H]2C(=O)N[C@H](C)c1ccccc1,101.0*,-0.8,2.7,-16.2,8.3,12.1,4.2
C/C=C/c1ccc([C@@H]2[C@@H](CO)N3CCCCN(S(=O)(=O)c4ccc(OC)cc4)C[C@@H]23)cc1,76.2,-6.6,-27.0,/,/,/,/
C[C@H]1CN([C@@H](C)CO)S(=O)(=O)c2ccc(Br)cc2O[C@H]1CN(C)S(=O)(=O)c1ccccc1,/,5.1,13.4,/,/,/,/
CO[C@H]1CC[C@@H]2CCN(C)C(=O)[C@H](C)N(C)C(=O)c3cc(C#N)ccc3OC[C@@H]1O2,7.0,9.2,/,/,/,/,/
COc1ccc(CN(C)C[C@@H]2OCCCC[C@H](C)Oc3ccc(NC(=O)Nc4ccc5c(c4)OCO5)cc3C(=O)N([C@H](C)CO)C[C@H]2C)cc1,52.3,/,-51.5,/,/,/,/
